In the library only some 9.2% were active in any assay of this set; here they are far more common.
SMN2 splice up – enhancers of SMN2 splice variant expression. Potency, µM (series often up to 46.1 µM), for inactives: at the highest dose activity change, positive = activation, usual class: activators. actives 2.8% (n = 210,000). HEK293 SMN2-luciferase splicing reporter, luminescence, 30-36 h; note: % of control where 0% means no effect; nearly all actives have a fitted effect of over 55% in size
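HEK293 cells carry an SMN2 […]–luciferase reporter in which exon 7 inclusion puts luciferase in frame. Cells were plated 10-12 h before compound addition, then incubated 30-36 h at 37C. ONE-Glo luminescence was read; sodium butyrate at 4.5 mM final served as control.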
NPC1 promoter act – NPC1 promoter activation; Huh7 NPC1 promoter luciferase reporter, 24 h; Potency, µM (titrated, usually from 9.22 µM), for the others: at the highest dose activation, actives largely listed as activators; actives 2.4% (n = 320,000); AID 485313; note: % of control where 0% means no effect; nearly all actives have a fitted effect of over 60% in size
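Luciferase expression driven by the NPC1 promoter was measured in stably transfected Huh7 cells after a 24 h compound incubation, using a luciferase reagent and a luminescence read.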
FLuc counter – counter-screen for miR-21 project: firefly luciferase inhibitors or activators | actives 6.9% (n = 360,000) | purified FLuc, Km substrates, luminescence inhibition | Potency, µM (top dose mostly 57.5 µM), without a hit: at the top dose activity change, negative = inhibition, actives largely listed as inhibitors | P08659;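 note: plate controls were vehicle for no effect and reference inhibitor for full effect; nearly all actives have a fitted effect of over 55% in size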
Target sequence (P08659 whole entry, looked up): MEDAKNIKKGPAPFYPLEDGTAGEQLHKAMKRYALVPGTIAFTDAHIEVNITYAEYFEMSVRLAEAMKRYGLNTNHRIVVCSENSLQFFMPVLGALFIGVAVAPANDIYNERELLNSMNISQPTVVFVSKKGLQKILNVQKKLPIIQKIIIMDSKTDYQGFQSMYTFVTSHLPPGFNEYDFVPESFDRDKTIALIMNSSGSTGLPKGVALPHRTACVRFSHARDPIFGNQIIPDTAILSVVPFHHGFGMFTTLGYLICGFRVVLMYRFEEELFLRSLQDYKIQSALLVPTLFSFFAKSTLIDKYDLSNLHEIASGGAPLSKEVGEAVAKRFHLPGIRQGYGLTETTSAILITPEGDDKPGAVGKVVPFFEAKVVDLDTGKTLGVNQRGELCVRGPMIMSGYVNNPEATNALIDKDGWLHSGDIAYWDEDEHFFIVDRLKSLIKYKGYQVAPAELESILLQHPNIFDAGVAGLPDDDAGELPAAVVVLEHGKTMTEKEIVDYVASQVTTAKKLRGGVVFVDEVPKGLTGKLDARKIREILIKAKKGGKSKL
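Purified P. pyralis luciferase, 10 nM final, with Km-level 10 uM D-luciferin and 10 uM ATP in 50 mM Tris acetate pH 7.5, 10 mM Mg acetate, 0.01% Tween-20, 0.05% BSA; 6-point qHTS titration about 60 µM downward; luminescence read.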
Rab9 promoter act – Rab9 promoter activation | Huh7 Rab9 promoter-luciferase reporter, luminescence, 24 h | actives 2.8% (n = 320,000) | Potency, µM (doses to about 9.22 µM), for inactives: at the top dose activation, negative = inhibition, hits mostly activators | AID 485297; note: % of control where 0% means no effect; nearly all actives have a fitted effect of over 60% in size
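Luciferase signal after 10 min detection reagent at ambient indicates Rab9 promoter upregulation; stably transfected Huh7 cells were treated 24 h with compound in DMSO at 37 °C, 5% CO2.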
ELG1 DNA repair – blocks ELG1-dependent DNA repair in HEK293T cells; actives 2.3% (n = 330,000); AID 504467; HEK293T ELG1-luciferase reporter, luminescence, 16 h; DNA damage induced by 5-fluorouridine; Potency, µM (top dose mostly 46.1 µM), for the others: at the top dose activity change, negative = inhibition, actives largely listed as inhibitors; note: % is set by controls: 0 for no effect and ±100 for the full control effect; nearly all actives have a fitted effect of over 55% in size
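Cells (2,000 per well) received 5-fluorouridine plus test compound or DMSO and were incubated 16 hr at 37 °C, 5% CO2. Luciferase activity was read by luminescence 30 min after ONE-Glo addition; signal suppression marked inhibition of damage-induced ELG1 function.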
ELG1 genotoxic – genotoxicity induction in ELG1-luciferase HEK293T cells; HEK293T ELG1-luciferase reporter, luminescence, 16 h; Potency, µM (top dose mostly 46 µM), inactives show at the highest dose activity change, positive = activation, usual class: activators; actives 1.3% (n = 330,000); note: % of control where 0% means no effect; nearly all actives have a fitted effect of over 60% in size
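Luminescence read-out: rising ELG1-luciferase signal, reflecting elevated ELG1 protein under genetic stress, flags genotoxic compounds. Cells were treated for 16 hr at 37 °C before ONE-Glo detection.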
Active calls of the source: *; ? = inconclusive; · = no result shown. Calls come from the whole dose curve; as a rule, active = well fitted curve in the direction sought with a large enough effect; inconclusive = small, poorly fitted or top-dose-only effect, or another doubt; inactive = no such curve, though single readings can be large; an effect the other way counts as inactive or inconclusive. Potency is the fitted concentration of half-maximal effect.

SMILES | SMN2 splice up | NPC1 promoter act | FLuc counter | Rab9 promoter act | ELG1 DNA repair | ELG1 genotoxic
CCc1cc(C(=O)NNC(=S)NCc2ccccc2)cs1 | -15.2% | -2.9% | -12.9% | -0.3% | 17.9% | 0.9%
CCOc1ccc(-c2nnc(-c3cccs3)o2)cc1 | 2µM* | 0.708µM* | 0.675µM* | 0.631µM* | ? | ?
COc1ccccc1N1Cc2ccc(OC)c(OC)c2C1=O | · | 0.1% | -13.2% | 1.8% | ? | 5.3%
CC(C)C1C(=O)Nc2ccc(S(=O)(=O)NCCc3ccc(Cl)cc3)cc21 (centres undefined) | · | · | -2.9% | · | · | ·
CC1CN(c2nc3c(c(=O)n(Cc4ccc(Cl)c(Cl)c4)c(=O)n3C)n2C)CC(C)O1 (centres undefined) | -37.4% | -4.3% | 8.9% | -0.6% | ? | -20.3%
O=C(Nc1nc(SCc2ccc(F)cc2)ns1)c1ccco1 | 17.8µM* | 13.0% | 21.3µM* | 20.5% | ? | 13.3%
Cc1ccc(C)c(N2CCN(C(=O)C3CCN(c4nc5ccc(C)cc5[nH]4)CC3)CC2)c1 | · | · | -15.4% | · | · | ·
O=S(=O)(NCc1ccc(C(F)(F)F)cc1)c1ccc(-n2cnnn2)cc1 | · | -2.4% | 2.0% | -2.6% | 5.9% | 6.4%
CCc1cc2c(=O)oc(-c3ccccc3F)nc2s1 | · | -3.2% | 3.38µM* | -2.0% | 6.6% | -0.3%
CCOc1ccc(C2c3c(oc4ccccc4c3=O)C(=O)N2Cc2ccc3c(c2)OCO3)cc1 (centres undefined) | 12.2% | · | 0.2% | · | · | ·
O=C(/C=C/c1ccccc1[N+](=O)[O-])Nc1ccccc1 | 14.1µM* | 2µM* | 6.01µM* | 0.708µM* | ? | ?
COc1cc(NC(=O)c2cccs2)cc(OC)c1 | 14.7% | 24.1% | ? | ? | ? | 10.0%
ClC(Cl)(c1nnnn1-c1ccccc1)c1nnnn1-c1ccccc1 | 0.8% | -4.0% | ? | -4.6% | -1.2% | -0.5%
O=C(O)/C(=C\c1cccc(O)c1)c1ccc(S(=O)(=O)N2CCCC2)s1 | · | -0.7% | -2.3% | -3.0% | 5.5% | 3.2%
COc1ccc(F)cc1S(=O)(=O)Nc1ccc2c(c1)CCCN2C(=O)c1cccs1 | · | · | -15.6% | · | · | ·
CCc1ccc(/C=N\NC(=O)c2ccc(Br)o2)s1 | 11.2µM* | 3.55µM* | 10.7µM* | 2.82µM* | ? | ?
COc1cccc(-c2nnc(N)o2)c1 | · | 4.9% | -16.5% | 12.8% | 26.6% | 0.2%
Cc1ccccc1OCCCn1c(CO)nc2ccccc21 | 4.1% | 1.2% | 15.1µM* | 5.5% | -0.1% | -6.0%
CCn1cc(/C=N/NS(=O)(=O)c2ccc(OC)cc2)c(C)n1 | -0.1% | 0.3% | 0.6% | 12.7% | -4.5% | -0.5%
CCn1c(C)c(/C=N/Nc2nc3ccccc3s2)c2ccccc21 | -25.4% | ? | 13.5µM* | 11.8% | -2.4% | 0.1%
CCOC(=O)C1=C(C)NC2=C(C(=O)CC(c3ccc(OC)c(OC)c3)C2)C1c1ccc(C)o1 (centres undefined) | 12.6% | 0.0% | 2.0% | ? | ? | -0.7%
O=C(NNC1=NS(=O)(=O)c2ccccc21)c1ccccc1 | · | 28.7% | 4.78µM* | 24.7% | ? | 6.3%
CN(C)CCN(C(=O)c1ccc2c(c1)CCCC2)c1nc2c(F)cccc2s1 | · | 2.1% | 10.7µM* | 6.1% | ? | ?
C=CCn1c(-c2ccc(C)cc2)nc2ccccc21 | -21.6% | 10.6% | 10.7µM* | 17.7% | ? | ?
O=C(N/N=C/c1ccc2c(c1)OCCO2)c1ccncc1 | · | -2.1% | 9.53µM* | -2.0% | 16.5% | 7.4%
SMILES | SMN2 splice up | NPC1 promoter act | FLuc counter | Rab9 promoter act | ELG1 DNA repair | ELG1 genotoxic
CN(C)c1ccc(C=Nc2cnn(C)c2C(N)=O)cc1 | · | -4.3% | 4.78µM* | 1.0% | ? | ?
COc1ccc([C@H]2CC(=O)C=C(c3cccc(OC)c3OC)C2)cc1OC | · | -3.6% | -10.0% | 1.9% | 9.2µM* | -7.1%
Cc1cccc(NC(=S)NC(=O)c2ccc(Br)o2)c1C | 4.6% | 6.6% | ? | 0.7% | ? | 8.5%
CC(C)CN1CCC(=O)N(CCSc2ccccc2)CC1 | · | 1.58µM* | 23.9µM* | 1.58µM* | ? | ?
COc1ccc2cc(C#N)c(SCC(=O)N3CCCC3)nc2c1 | 19.3% | -0.8% | -4.8% | 0.4% | 5.7% | ?
Cc1cc(O)c(/C=N/Nc2ccccc2Cl)c(=O)o1 | -1.4% | ? | ? | 29.8% | ? | ?
CC1Oc2ccccc2C(=O)N(CC(=O)c2ccc3c(c2)OCCO3)C1=O (centres undefined) | · | 23.5% | 4.78µM* | 28.1% | 22.9% | 12.4%
CSCC[C@@H](C(=O)Nc1cccc(F)c1)N1Cc2ccccc2C1=O | 1.4% | · | 4.0% | · | · | ·
O=C(Nc1ccccc1C(F)(F)F)N1CC=C(c2c[nH]c3ccccc23)CC1 | · | · | -14.7% | · | · | ·
COC(=O)Cn1c(O)c(N=NC(=O)c2ccc3c(c2)OCO3)c2ccccc21 | · | ? | 0.953µM* | 30.0% | ? | 8.6%
C/C(Cc1ccccc1)=N\NC(=O)CNC(=O)Cc1ccc(Cl)cc1 | · | 2.6% | 1.4% | 0.7% | -7.1% | -2.5%
CCn1c(CCNC(=O)c2cccs2)nnc1SCC(=O)NC1CCCCC1 | -12.9% | -1.1% | -14.7% | -6.7% | 14.8% | 0.7%
CC(=O)Nc1cccc(/C(C)=N/NS(=O)(=O)c2ccccc2)c1 | 20.0% | -3.9% | 2.0% | -3.8% | 9.4% | 0.9%
CC(C)C1Oc2ccccc2C(=O)N(CC(=O)c2ccc3c(c2)OCCO3)C1=O (centres undefined) | · | 1.12µM* | 2.39µM* | 1.41µM* | ? | ?
CN(C)c1ccc(C(=O)Nc2cccc(S(=O)(=O)N3CCCC3)c2)cc1 | · | 23.2% | 1.69µM* | ? | ? | 1.2%
NC(=O)c1ccc(NC(=O)C#Cc2ccccc2)cc1 | · | -4.7% | ? | -0.2% | ? | -32.9%
COc1ccc(/C=C(\C#N)c2cc(OC)c(OC)cc2[N+](=O)[O-])cc1 | · | 2.3% | 9.53µM* | -5.1% | -10.6% | 2.9%
COc1ccc(C(=O)C2CCCN(C(=O)C3=CCCC3)C2)cc1OC (centres undefined) | · | -3.8% | -8.8% | -2.8% | 0.8% | 0.6%
CCOc1ccc(S(=O)(=O)N(C)c2ccc(OCC(=O)NCC3CCCCC3)cc2)cc1 | · | · | · | · | 25.9µM* | -7.1%
Cc1ccc(C(=O)O/N=C(\N)c2ccccc2)c(Cl)c1 | · | 2.24µM* | 0.0849µM* | 0.794µM* | ? | ?
Cc1ccc2nc(-c3ccc(SCC(=O)Nc4ccc5c(c4)OCCO5)nc3)[nH]c2c1 | ? | 3.16µM* | 0.601µM* | 2.82µM* | ? | ?
COc1ccc(/C=C/c2nc(C)c(-c3ccccc3)c(=O)[nH]2)cc1OC | -1.1% | -1.0% | 3.6% | 2.1% | -19.0% | -0.3%
Cc1cccn2c(=O)c(C(=O)NCCc3ccc(Cl)cc3)cnc12 | · | · | 13.5µM* | · | · | ·
COc1ccc(NC(=O)Nc2nnc(Cc3ccc(F)cc3)s2)cc1 | · | 0.5% | 3.8% | 5.7% | ? | ?

Assay outcomes deposited in PubChem BioAssay by National Center for Advancing Translational Sciences (NCATS).
